Data from PubChem BioAssay (EPA / NIEHS).
The source made the active and inactive calls. Rule for the calls: active = hit-call score of the fitted dose curve at least 0.9, where 1 is the maximum; inactive = score below 0.9.

Columns and labels:
[1] = biological target: Transcription factor E2F1 (Homo sapiens) (UniProt Q01094); test: ATG_E2F_CIS: Attagene CIS-FACTORIAL HepG2 Assay for human E2F Transcription Factor 1 (AID 2282935); settings: HepG2 Attagene cis-reporter, E2F reporter RNA transcripts; actives raise or lower the signal
Chain of Transcription factor E2F1 (Homo sapiens) (Q01094 whole entry, looked up): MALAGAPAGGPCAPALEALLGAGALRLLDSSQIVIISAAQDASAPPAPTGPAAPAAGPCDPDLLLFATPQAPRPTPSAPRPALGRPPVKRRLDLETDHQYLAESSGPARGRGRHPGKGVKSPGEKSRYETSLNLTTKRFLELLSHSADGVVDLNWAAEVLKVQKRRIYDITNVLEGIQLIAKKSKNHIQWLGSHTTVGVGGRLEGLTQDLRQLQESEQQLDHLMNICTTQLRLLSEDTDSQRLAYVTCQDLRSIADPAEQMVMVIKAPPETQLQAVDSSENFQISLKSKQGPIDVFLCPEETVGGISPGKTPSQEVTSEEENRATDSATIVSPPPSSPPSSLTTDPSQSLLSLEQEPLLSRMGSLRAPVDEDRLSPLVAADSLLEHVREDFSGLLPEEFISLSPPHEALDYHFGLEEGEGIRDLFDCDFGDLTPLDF
Summary of the method: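 Multiplexed cis-reporter assay: HepG2, transient transfection, 24 h dosing, mRNA quantitation by labeled RT-PCR and CE.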

[2] = ATG_E_Box_CIS: Attagene CIS-FACTORIAL HepG2 Assay for human Enhancer Box (E-box) (AID 2282936); settings: HepG2 E-box cis-reporter transcription, actives raise or lower the signal
Summary of the method: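 Multiplexed CIS reporter system in transiently transfected HepG2 cells measures native transcription factor activity. Reporter RNA after 24 h exposure is profiled by RT-PCR-capillary electrophoresis.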

[3] = ATG_M_61_CIS: Attagene CIS-FACTORIAL HepG2 Assay for M61 Transcription Factor (Internal Marker) (AID 2282937); settings: HepG2 Attagene CIS-FACTORIAL M61 internal marker reporter; actives raise or lower the signal
Summary of the method: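 Endogenous transcription factor activity in HepG2 is read through transiently transfected cis-element reporter units. After 24 h dosing, RNA undergoes reverse transcription, PCR and primer extension with 6-FAM before capillary electrophoresis; DMSO-referenced bidirectional fit.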

[4] = ATG_EGR_CIS: Attagene CIS-FACTORIAL HepG2 Assay for human Early Growth Response 1 (EGR1) (AID 2282938); settings: HepG2 Attagene CIS-FACTORIAL EGR reporter mRNA; actives raise or lower the signal
Summary of the method: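 Activity is taken as induction or loss of reporter mRNA versus DMSO, fitted bidirectionally. Transcripts from cis-regulated reporter units in transiently transfected HepG2 were measured after 24 h by RT-PCR with capillary electrophoresis.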

[5] = ATG_M_19_CIS: Attagene CIS-FACTORIAL HepG2 Assay for M19 Transcription Factor (Internal Marker) (AID 2282939); settings: HepG2 Attagene CIS-FACTORIAL M19 internal marker reporter; actives raise or lower the signal
Summary of the method: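 Internal marker readout, fitted in both directions against DMSO, from HepG2 cells carrying transfected cis-element reporter constructs; RT-PCR and capillary electrophoresis of reporter mRNA after 24 h exposure.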

[6] = ATG_ERE_CIS: Attagene CIS-FACTORIAL HepG2 Assay for Estrogen Response Element (ERE) (AID 2282940); settings: HepG2 ERE cis-reporter, Attagene RNA transcript; actives raise or lower the signal
Summary of the method: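 After 24 h compound treatment, RNA from transfected HepG2 cells was reverse-transcribed, reporter cDNA PCR-amplified, FAM-labelled, HpaI-cut and resolved by capillary electrophoresis. ERE-driven cis reporter transcripts reflect endogenous factors; gain or loss scored against DMSO.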

[7] = ATG_Ets_CIS: Attagene CIS-FACTORIAL HepG2 Assay for human Erythroblast Transformation Specific (ETS) (AID 2282941); settings: HepG2 ETS cis-reporter transcription, actives raise or lower the signal
Summary of the method: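 Human HepG2 hepatoma cells were transiently transfected with promoter-driven reporter constructs and treated for 24 hours. Reporter transcripts were quantified by RT-PCR with fluorescent primer extension; bidirectional curve fitting used DMSO as reference.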

[8] = biological target: Hepatocyte nuclear factor 3-beta (Homo sapiens) (UniProt Q9Y261); test: ATG_FoxA2_CIS: Attagene CIS-FACTORIAL HepG2 Assay for human Forkhead box A2 (FOXA2) (AID 2282942); settings: HepG2 cis-reporter transcription factor activity, 24 h; actives raise or lower the signal
Chain of Hepatocyte nuclear factor 3-beta (Homo sapiens) (Q9Y261 whole entry, looked up): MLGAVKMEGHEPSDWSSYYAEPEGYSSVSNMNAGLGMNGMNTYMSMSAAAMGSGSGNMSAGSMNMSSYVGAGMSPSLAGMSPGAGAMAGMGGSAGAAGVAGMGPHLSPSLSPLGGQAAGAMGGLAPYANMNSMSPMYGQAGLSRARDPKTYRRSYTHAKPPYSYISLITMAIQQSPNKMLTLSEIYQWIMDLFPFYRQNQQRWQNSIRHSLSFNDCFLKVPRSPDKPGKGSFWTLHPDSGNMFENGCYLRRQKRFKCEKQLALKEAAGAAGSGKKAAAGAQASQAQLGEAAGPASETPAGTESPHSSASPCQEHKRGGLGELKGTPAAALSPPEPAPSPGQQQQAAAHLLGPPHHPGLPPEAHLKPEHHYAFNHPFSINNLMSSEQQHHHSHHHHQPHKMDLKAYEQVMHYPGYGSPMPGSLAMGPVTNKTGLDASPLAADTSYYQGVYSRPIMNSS
Summary of the method: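 Reporter transcript induction is measured by fluorescence after capillary electrophoresis of RT-PCR products from HepG2 cells exposed 24 h. Cis-regulated reporter units report endogenous factor activity; curves fitted both directions against DMSO.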

[9] = ATG_GATA_CIS: Attagene CIS-FACTORIAL HepG2 Assay for human GATA Binding Protein (AID 2282944); settings: HepG2 GATA cis-element reporter, Attagene multiplex mRNA; actives raise or lower the signal
Summary of the method: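 Reporter transcripts from a GATA cis-regulated unit, among multiplexed reporters in transfected HepG2 cells, were measured by RT-PCR with capillary electrophoresis after 24 h dosing. Induction or loss scored relative to DMSO.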

[10] = ATG_GLI_CIS: Attagene CIS-FACTORIAL HepG2 Assay for human Zinc Finger Protein GLI1 (AID 2282945); settings: HepG2, Attagene cis-factorial reporter mRNA, GLI element; actives raise or lower the signal
Summary of the method: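 HepG2 cells transiently transfected with cis-promoter multiplexed reporter units report endogenous transcription factor activity. After 24 h chemical exposure, reporter mRNA was quantified by RT-PCR, 6-FAM labelling, HpaI digestion and capillary electrophoresis, with bidirectional fitting against DMSO.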

[11] = ATG_GRE_CIS: Attagene CIS-FACTORIAL HepG2 Assay for human Glucocorticoid Response Elements (GRE) (AID 2282947); settings: HepG2 GRE cis-reporter, Attagene multiplex mRNA; actives raise or lower the signal
Summary of the method: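 Following 24 h chemical exposure of transiently transfected HepG2 cells, total RNA was reverse-transcribed and reporter cDNA amplified, fluorescently labelled and sized by capillary electrophoresis. Signal gain or loss was fitted relative to DMSO vehicle.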

[12] = ATG_ISRE_CIS: Attagene CIS-FACTORIAL HepG2 Assay for human Interferon Regulatory Factor 1 (IRF1) binding to an Interferon-Stimulated Response Element (ISRE) (AID 2282948); settings: HepG2 ISRE cis-reporter (Attagene), mRNA transcription readout; actives raise or lower the signal
Summary of the method: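 Cell-based cis-reporter assay; HepG2; 24 h exposure; reporter mRNA by RT-PCR plus capillary electrophoresis fluorescence; activity in either direction scored relative to DMSO.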

[13] = ATG_M_32_CIS: Attagene CIS-FACTORIAL HepG2 Assay for M32 Transcription Factor (Internal Marker) (AID 2282949); settings: HepG2 Attagene cis-factorial M32 reporter, mRNA; actives raise or lower the signal;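 note: background control marker of the multiplexed CIS panel rather than a real target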
Summary of the method: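 Fluorescent capillary electrophoresis peaks of HpaI-digested, FAM-labelled RT-PCR reporter products give the signal. Source: transiently transfected human liver HepG2 cells, 24 h after chemical dosing; bidirectional fitting against DMSO.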

[14] = ATG_M_06_CIS: Attagene CIS-FACTORIAL HepG2 Assay for M06 Transcription Factor (Internal Marker) (AID 2282950); settings: HepG2 Attagene CIS-FACTORIAL M06 internal marker reporter; actives raise or lower the signal
Summary of the method: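 Serves as a background control readout. Transfected HepG2 exposed to compounds for 24 h, then reporter transcripts quantified by fluorescent RT-PCR and capillary electrophoresis. Both directions fitted against DMSO baseline.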

[15] = biological target: Hypoxia-inducible factor 1-alpha (Homo sapiens) (UniProt Q16665); test: ATG_HIF1a_CIS: Attagene CIS-FACTORIAL HepG2 Assay for human Hypoxia Inducible Factor 1 (HIF1A) (AID 2282951); settings: HepG2 Attagene cis-factorial HIF1a reporter transcription; actives raise or lower the signal
Chain of Hypoxia-inducible factor 1-alpha (Homo sapiens) (Q16665 whole entry, looked up): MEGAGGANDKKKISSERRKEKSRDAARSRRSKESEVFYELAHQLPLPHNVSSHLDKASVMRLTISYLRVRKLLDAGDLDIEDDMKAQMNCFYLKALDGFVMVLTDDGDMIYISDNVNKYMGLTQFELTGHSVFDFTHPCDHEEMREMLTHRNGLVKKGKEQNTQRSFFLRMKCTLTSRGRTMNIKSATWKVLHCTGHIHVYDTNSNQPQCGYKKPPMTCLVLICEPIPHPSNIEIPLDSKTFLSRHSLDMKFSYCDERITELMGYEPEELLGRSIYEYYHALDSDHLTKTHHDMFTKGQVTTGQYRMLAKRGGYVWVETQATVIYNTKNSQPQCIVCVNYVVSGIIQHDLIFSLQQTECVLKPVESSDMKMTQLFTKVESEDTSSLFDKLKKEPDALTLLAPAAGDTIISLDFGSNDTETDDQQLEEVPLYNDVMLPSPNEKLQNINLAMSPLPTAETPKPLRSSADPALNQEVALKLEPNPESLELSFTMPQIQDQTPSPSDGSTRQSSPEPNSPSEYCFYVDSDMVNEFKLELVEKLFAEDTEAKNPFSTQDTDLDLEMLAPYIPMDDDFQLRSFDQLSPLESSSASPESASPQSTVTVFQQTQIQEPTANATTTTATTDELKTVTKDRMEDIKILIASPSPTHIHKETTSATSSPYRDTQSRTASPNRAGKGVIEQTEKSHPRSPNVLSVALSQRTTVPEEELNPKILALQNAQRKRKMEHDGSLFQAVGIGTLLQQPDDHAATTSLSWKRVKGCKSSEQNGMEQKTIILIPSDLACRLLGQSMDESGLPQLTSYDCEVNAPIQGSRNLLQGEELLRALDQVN
Summary of the method: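 Fluorescence intensity of capillary-separated, 6-FAM-labelled reporter amplicons gives mRNA induction in HepG2 cells carrying transfected cis-promoter reporter units; cells exposed 24 h, responses fitted up or down from DMSO.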

[16] = biological target: Hepatocyte nuclear factor 6 (Homo sapiens) (UniProt Q9UBC0); test: ATG_HNF6_CIS: Attagene CIS-FACTORIAL HepG2 Assay for human Hepatocyte Nuclear Factor 6 (HNF6) (AID 2282952); settings: HepG2 Attagene cis-factorial HNF6 reporter transcription; actives raise or lower the signal
Chain of Hepatocyte nuclear factor 6 (Homo sapiens) (Q9UBC0 whole entry, looked up, the tested form may be a part): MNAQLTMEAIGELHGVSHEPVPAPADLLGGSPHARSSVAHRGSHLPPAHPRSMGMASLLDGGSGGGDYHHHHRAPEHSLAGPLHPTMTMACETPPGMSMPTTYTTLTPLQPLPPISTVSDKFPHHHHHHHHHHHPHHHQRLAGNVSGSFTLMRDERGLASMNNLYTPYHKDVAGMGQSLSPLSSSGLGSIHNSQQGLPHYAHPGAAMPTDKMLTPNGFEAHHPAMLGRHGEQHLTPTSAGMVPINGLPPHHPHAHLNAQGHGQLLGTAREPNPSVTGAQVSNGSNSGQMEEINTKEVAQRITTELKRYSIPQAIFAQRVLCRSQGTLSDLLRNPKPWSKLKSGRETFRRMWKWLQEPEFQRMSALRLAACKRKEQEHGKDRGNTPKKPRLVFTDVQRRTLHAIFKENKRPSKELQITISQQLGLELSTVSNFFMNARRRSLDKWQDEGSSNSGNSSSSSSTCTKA
Summary of the method: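 Reporter mRNA induction or loss in HepG2 after 24 h exposure; transient cis-MRTU transfection; fragments quantified by capillary electrophoresis; bidirectional analysis, DMSO as negative control.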

[17] = biological target: Heat shock factor protein 1 (Homo sapiens) (UniProt Q00613); test: ATG_HSE_CIS: Attagene CIS-FACTORIAL HepG2 Assay for human Heat Shock Transcription Factor 1 (HSE) (AID 2282953); settings: HepG2 HSE cis-reporter, Attagene RNA transcription; actives raise or lower the signal
Chain of Heat shock factor protein 1 (Homo sapiens) (Q00613 whole entry, looked up): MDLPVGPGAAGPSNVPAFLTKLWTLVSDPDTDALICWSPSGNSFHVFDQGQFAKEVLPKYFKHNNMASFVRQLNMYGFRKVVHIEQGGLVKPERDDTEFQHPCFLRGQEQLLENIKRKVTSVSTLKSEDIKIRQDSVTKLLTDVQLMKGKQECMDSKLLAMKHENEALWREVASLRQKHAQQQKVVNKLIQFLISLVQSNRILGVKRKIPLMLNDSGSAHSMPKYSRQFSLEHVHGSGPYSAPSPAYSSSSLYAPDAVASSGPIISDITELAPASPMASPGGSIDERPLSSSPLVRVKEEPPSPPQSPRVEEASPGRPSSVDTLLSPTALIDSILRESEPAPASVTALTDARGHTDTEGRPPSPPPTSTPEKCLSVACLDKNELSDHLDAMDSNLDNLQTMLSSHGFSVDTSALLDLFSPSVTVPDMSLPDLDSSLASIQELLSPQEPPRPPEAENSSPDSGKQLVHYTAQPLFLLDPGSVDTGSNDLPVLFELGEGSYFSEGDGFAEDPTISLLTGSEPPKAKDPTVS
Summary of the method: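 Endogenous transcription factor activity in transiently transfected HepG2, read as reporter mRNA by RT-PCR with fluorescent capillary electrophoresis after 24 h. Gain or loss of signal fitted versus DMSO baseline.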

[18] = ATG_MRE_CIS: Attagene CIS-FACTORIAL HepG2 Assay for human Metal Responsive Element (MRE) (AID 2282954); settings: HepG2 MRE cis-reporter transcription, Attagene multiplex; actives raise or lower the signal
Summary of the method: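 Step one: transfect HepG2 with cis-regulated reporter units. Step two: dose 24 h. Step three: isolate RNA, RT-PCR, 6-FAM label, HpaI digest, capillary electrophoresis. Fit bidirectionally to DMSO.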

[19] = biological target: Bile acid receptor (Homo sapiens) (UniProt Q96RI1); test: ATG_IR1_CIS: Attagene CIS-FACTORIAL HepG2 Assay for human Nuclear Receptor Subfamily 1 Group H Member 4 (NR1H4), IR1 submotif (AID 2282946); settings: IR1 reporter transcription, actives raise or lower the signal
Chain of Bile acid receptor (Homo sapiens) (Q96RI1 whole entry, looked up): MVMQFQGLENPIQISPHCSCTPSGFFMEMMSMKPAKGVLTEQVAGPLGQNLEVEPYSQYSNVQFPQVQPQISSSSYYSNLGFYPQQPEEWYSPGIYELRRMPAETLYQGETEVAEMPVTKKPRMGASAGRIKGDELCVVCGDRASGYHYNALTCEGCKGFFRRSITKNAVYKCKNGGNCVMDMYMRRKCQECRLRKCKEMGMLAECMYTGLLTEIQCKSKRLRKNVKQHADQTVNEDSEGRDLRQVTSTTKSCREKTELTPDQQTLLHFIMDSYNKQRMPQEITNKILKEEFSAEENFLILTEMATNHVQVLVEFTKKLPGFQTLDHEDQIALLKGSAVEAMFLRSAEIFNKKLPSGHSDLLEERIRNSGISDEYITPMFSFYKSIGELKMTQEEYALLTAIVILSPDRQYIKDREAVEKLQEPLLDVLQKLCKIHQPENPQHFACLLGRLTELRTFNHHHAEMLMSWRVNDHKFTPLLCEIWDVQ
Summary of the method: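 Transient MRTU transfection, HepG2; 24 h dosing; RNA → RT-PCR → 6-FAM primer extension → HpaI digest → capillary electrophoresis fluorescence. Gain/loss of signal fitted relative to DMSO.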

[20] = ATG_FoxO_CIS: Attagene CIS-FACTORIAL HepG2 Assay for human Forkhead box O (FoxO) (AID 2282943); settings: HepG2 Attagene cis-reporter, FoxO element, mRNA; actives raise or lower the signal
Summary of the method: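 Values reflect reporter mRNA induction or loss in HepG2 cells 24 h post-dosing, fitted bidirectionally with DMSO as negative control and baseline. Detection used RT-PCR and fluorescence capillary electrophoresis.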

Measured: AC50

COc1ccc(S(=O)(=O)N2C(=O)[C@@](c3ccccc3OC)(N3C[C@H](O)C[C@H]3C(=O)N(C)C)c3cc(Cl)ccc32)c(OC)c1
active: [4] 36.7 µM | [7] 83.5 µM | [8] 132 µM | [10] 125 µM | [11] 147 µM | [12] 49.9 µM | [13] 133 µM | [15] 25.2 µM | [17] 149 µM | [18] 45.5 µM
inactive: [1] | [2] | [3] | [5] | [6] | [9] | [14] | [16]

CN[C@H]1CC[C@@H](c2ccc(Cl)c(Cl)c2)c2ccc(S(N)(=O)=O)cc21
not listed: [20]
inactive: all other assays above

CCCCCCCCCCO
active: [18] 160 µM
not listed: [17]
inactive: all other assays above

CCCCCC(=O)O
not listed: [11] | [17] | [19] | [20]
inactive: all other assays above

Cc1cccc(Nc2cc(Cl)nc(SCC(=O)O)n2)c1C
not listed: [15] | [17] | [19]
inactive: all other assays above

CC(=O)C(C)=CC1C(C)=CCCC1(C)C (stereo not given)
active: [6] 33.4 µM
not listed: [15] | [17] | [19] | [20]
inactive: all other assays above

c1cc(-c2ccncc2)ccn1
not listed: [17] | [19]
inactive: all other assays above

COc1cccc2c1C(=O)c1c(O)c3c(c(O)c1C2=O)C[C@@](O)(C(=O)CO)C[C@@H]3O[C@H]1C[C@H](N)[C@H](O)[C@H](C)O1
active: [2] 1.85 µM | [4] 2.04 µM | [20] 0.543 µM | [10] 1.25 µM | [11] 0.942 µM | [12] 1.63 µM | [15] 1.23 µM | [18] 1.66 µM
not listed: [17] | [19]
inactive: all other assays above

Cc1ccc(C)c(O)c1C
not listed: [15] | [19]
inactive: all other assays above

CCCCCCC(=O)OCC
active: [6] 34.7 µM
not listed: [11] | [15] | [19]
inactive: all other assays above

COc1cc(C=O)ccc1O
not listed: [11] | [17]
inactive: all other assays above

CCc1c(C(=O)NN2CCCCC2)nn(-c2ccc(Cl)cc2Cl)c1-c1ccc(Br)cc1
active: [4] 3.12 µM | [6] 6.06 µM | [19] 2.4 µM | [12] 3.67 µM | [18] 4.76 µM
not listed: [11] | [15] | [17] | [20]
inactive: all other assays above

NC(=O)Cn1c(=O)cc(CCN2CCN(c3nccc4sccc34)CC2)c2ccc(F)cc21
active: [15] 61.4 µM
inactive: all other assays above
